# Experimental data from PubChem BioAssay (Tox21).
# Several values for one entry are separate records, joined by “and”; a condition that tells them apart may be missing. Identical values can stand only once. Results filed as inconclusive are left out. Entries that show only a call come without a potency. More than one record can exist for a structure, and the calls need not agree. Activity calls are given as the source filed them. Unless noted, calls follow the shape of the dose curve; as a rule, active = well fitted curve in the direction sought with a large enough effect in the repeat runs; inconclusive = weak or mixed curves; inactive = no such curve, though single readings can be large; an effect the other way counts as inactive or inconclusive.
# What was measured:
# [1] = target: Peroxisome proliferator-activated receptor delta (Homo sapiens) (UniProt Q03181); assay: qHTS assay to identify small molecule antagonists of the peroxisome proliferator-activated receptor delta (PPARd) signaling pathway (AID 743215; active = well fitted inhibition curve with a large enough effect in the signal ratio in the repeat runs, not every such curve was filed as active; the % refers to the signal ratio;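 also: cells stimulated with agonist L165041 at 300 nM final during compound exposure; series mostly up to about 62 µM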)
# Sequence of Peroxisome proliferator-activated receptor delta (Homo sapiens) (Q03181 whole entry, looked up): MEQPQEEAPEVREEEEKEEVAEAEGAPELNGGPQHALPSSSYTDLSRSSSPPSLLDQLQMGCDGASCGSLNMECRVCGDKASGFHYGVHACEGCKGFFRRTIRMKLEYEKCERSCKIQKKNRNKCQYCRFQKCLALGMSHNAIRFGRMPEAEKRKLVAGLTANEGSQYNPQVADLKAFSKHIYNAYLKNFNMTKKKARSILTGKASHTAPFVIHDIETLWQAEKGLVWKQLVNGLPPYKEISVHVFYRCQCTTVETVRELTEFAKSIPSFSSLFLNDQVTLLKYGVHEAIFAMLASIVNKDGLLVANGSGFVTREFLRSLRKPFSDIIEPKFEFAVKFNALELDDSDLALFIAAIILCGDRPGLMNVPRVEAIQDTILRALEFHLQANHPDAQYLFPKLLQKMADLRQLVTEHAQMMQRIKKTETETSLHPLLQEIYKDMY
# In short: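 Cells: HEK293H with a UAS-driven beta-lactamase reporter responsive to PPARd. Compounds were co-added with L165041 (300 nM, final) and incubated 17 h at 37 C before a 2 h room-temperature FRET substrate step and fluorescence reading.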
# [2] = target: Bile acid receptor (Homo sapiens) (UniProt Q96RI1); assay: qHTS assay to identify small molecule antagonists of the farnesoid-X-receptor (FXR) signaling pathway (AID 743217; active = well fitted inhibition curve with a large enough effect in the signal ratio in the repeat runs, not every such curve was filed as active; the % refers to the signal ratio)
# Sequence of Bile acid receptor (Homo sapiens) (Q96RI1 whole entry, looked up): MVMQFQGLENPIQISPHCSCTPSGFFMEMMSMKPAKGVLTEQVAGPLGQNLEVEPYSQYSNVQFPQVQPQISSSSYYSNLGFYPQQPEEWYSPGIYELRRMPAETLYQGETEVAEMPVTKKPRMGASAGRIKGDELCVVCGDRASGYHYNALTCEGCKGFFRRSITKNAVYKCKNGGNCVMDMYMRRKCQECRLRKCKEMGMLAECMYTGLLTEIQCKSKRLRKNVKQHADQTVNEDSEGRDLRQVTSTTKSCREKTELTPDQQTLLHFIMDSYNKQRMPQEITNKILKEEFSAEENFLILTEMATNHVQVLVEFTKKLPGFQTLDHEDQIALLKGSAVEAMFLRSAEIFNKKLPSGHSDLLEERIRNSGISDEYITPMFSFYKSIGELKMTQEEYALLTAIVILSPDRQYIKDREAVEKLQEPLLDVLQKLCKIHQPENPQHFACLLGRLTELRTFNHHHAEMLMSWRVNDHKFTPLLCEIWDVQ
# In short: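 Cells carrying a UAS-driven beta-lactamase reporter (GeneBLAzer FXR-UAS-bla HEK 293T) were plated and rested 5 h at 37 °C. Compounds in DMSO were added alongside chenodeoxycholic acid agonist at 50 uM final and left 16 h at 37 °C before FRET substrate readout.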
# [3] = qHTS assay to identify small molecule agonists of the farnesoid-X-receptor (FXR) signaling pathway - cell viability counter screen (AID 743218); also: nearly all actives have a fitted effect of over 45% in size; also: potency is read from the fitted curve at half-maximal effect
# In short: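 Cells were seeded, left 5 h at 37 C and 5% CO2, then dosed with compound in DMSO for 16 h. After the beta-lactamase FRET read, CellTiter-Glo was added and luminescence measured 30 min later.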
# [4] = target: Bile acid receptor (Homo sapiens) (UniProt Q96RI1); assay: qHTS assay to identify small molecule agonists of the farnesoid-X-receptor (FXR) signaling pathway (AID 743220; active = well fitted activation curve with a large enough effect in the signal ratio in the repeat runs, not every such curve was filed as active; the % refers to the signal ratio)
# In short: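 FXR-UAS-bla HEK 293T cells carrying a UAS-driven beta-lactamase reporter were plated for 5 h at 37C/5% CO2, then exposed to DMSO-dissolved Tox21 10K compounds for 16 h at 37C. A LiveBLAzer B/G FRET substrate was loaded for 2 h at room temperature before fluorescence reading.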
# [5] = qHTS assay to identify small molecule antagonists of the farnesoid-X-receptor (FXR) signaling pathway - cell viability counter screen (AID 743221; active = well fitted cell-killing curve with a large enough effect in the repeat runs, not every such curve was filed as active; also: nearly all actives have a fitted effect of over 50% in size)
# In short: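 HEK 293T FXR-bla cells, 5 h pre-incubation; compound + CDCA 50 uM final, 16 h, 37 C; beta-lactamase FRET read first, then CellTiter-Glo luminescence, 30 min RT.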
# [6] = target: Vitamin D3 receptor (Homo sapiens) (UniProt P11473); assay: qHTS assay to identify small molecule agonists of the vitamin D receptor (VDR) signaling pathway (AID 743222; calls by dose curve)
# Sequence of Vitamin D3 receptor (Homo sapiens) (P11473 whole entry, looked up): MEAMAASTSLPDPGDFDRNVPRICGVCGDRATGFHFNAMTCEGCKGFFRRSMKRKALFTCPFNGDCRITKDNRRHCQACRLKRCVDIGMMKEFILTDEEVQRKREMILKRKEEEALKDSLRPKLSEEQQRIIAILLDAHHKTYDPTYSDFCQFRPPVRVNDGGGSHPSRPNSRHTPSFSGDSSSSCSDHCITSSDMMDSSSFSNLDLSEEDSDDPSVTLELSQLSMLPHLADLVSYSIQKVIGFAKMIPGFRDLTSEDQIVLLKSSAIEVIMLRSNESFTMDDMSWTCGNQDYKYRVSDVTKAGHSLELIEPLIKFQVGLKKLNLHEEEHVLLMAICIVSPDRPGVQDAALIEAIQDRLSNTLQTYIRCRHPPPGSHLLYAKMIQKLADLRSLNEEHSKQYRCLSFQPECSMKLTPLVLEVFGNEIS
# In short: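 Cells carrying a VDR-driven beta-lactamase reporter are seeded at 2,000 per well and rested 4 h. Compounds in DMSO are added for 16 h at 37C, and FRET substrate fluorescence is measured after 2 h at room temperature.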
# [7] = target: Vitamin D3 receptor (Homo sapiens) (UniProt P11473); assay: qHTS assay to identify small molecule antagonists of the vitamin D receptor (VDR) signaling pathway (AID 743223; active = well fitted inhibition curve with a large enough effect in the signal ratio in the repeat runs, not every such curve was filed as active; the % refers to the signal ratio)
# In short: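 Beta-lactamase reporter read-out: FRET substrate fluorescence after 2 h at room temperature, following 16 h exposure of VDR-bla cells to test compound plus 3 nM (final) 1alpha,25-dihydroxyvitamin D3 agonist at 37C.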
# [8] = qHTS assay to identify small molecule agonists of the vitamin D receptor (VDR) signaling pathway - cell viability counter screen (AID 743224); also: nearly all actives have a fitted effect of over 50% in size; also: potency is read from the fitted curve at half-maximal effect
# In short: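 Cells: VDR-bla, 2,000/well, settled 4 h. Treatment: compounds in DMSO, 16 h, 37C/5% CO2. Readout: CellTiter-Glo luminescence after 30 min RT.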
# [9] = qHTS assay to identify small molecule antagonists of the vitamin D receptor (VDR) signaling pathway - cell viability counter screen (AID 743225); also: nearly all actives have a fitted effect of over 50% in size
# In short: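 Viability counter screen run in the same wells as the beta-lactamase reporter assay: HEK 293T VDR-UAS-bla cells, 16 h compound exposure at 37C with 3 nM (final) 1-alpha,25-dihydroxyvitamin D3. CellTiter-Glo luminescence, 30 min, room temperature.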
# [10] = qHTS assay to identify small molecule agonists of the NFkB signaling pathway - cell viability counter screen (AID 1159515; calls by dose curve; also: series mostly up to about 61 µM; nearly all actives have a fitted effect of over 55% in size)
# In short: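 Cells are seeded (2,000 NFkB-bla ME-180 per well), rested overnight, and dosed with DMSO-dissolved compounds for 5 hr at 37 C. Viability is then read by CellTiter-Glo luminescence after 30 min at room temperature.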
# [11] = qHTS assay to identify small molecule agonists of the endoplasmic reticulum stress response signaling pathway (AID 1159516; active = well fitted activation curve with a large enough effect in the signal ratio in the repeat runs, not every such curve was filed as active; the % refers to the signal ratio)
# In short: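 Cells are seeded at 1,500 per well and incubated overnight. Compounds in DMSO are added for 5 hr at 37 C, then beta-lactamase FRET substrate for 2 hr at room temperature, and fluorescence at 460 and 530 nm is measured.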
# [12] = qHTS assay to identify small molecule agonists of the endoplasmic reticulum stress response signaling pathway - cell viability counter screen (AID 1159517; calls by dose curve; also: nearly all actives have a fitted effect of over 50% in size; also: potency is read from the fitted curve at half-maximal effect)
# In short: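 Steps: seed 1,500 ESRE-bla HeLa cells per well; incubate overnight at 37 C, 5% CO2; add compounds in DMSO for 5 hr; run FRET substrate 2 hr RT; add CellTiter-Glo, wait 30 min, read luminescence.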
# [13] = qHTS assay to identify small molecule antagonists of the retinoid-related orphan receptor gamma (ROR-gamma) signaling pathway - cell viability counter screen (AID 1159520); also: nearly all actives have a fitted effect of over 50% in size
# In short: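 Tet-on ROR gamma CHO cells were given compounds for 2 hr, then doxycycline hyclate at 1 uM final, and incubated 16 hr at 37 C. Viability was measured as ATP content by CellTiter-Glo luminescence.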
# [14] = qHTS assay to identify small molecule agonists of the AP-1 signaling pathway - cell viability counter screen (AID 1159525; calls by dose curve; also: nearly all actives have a fitted effect of over 55% in size)
# In short: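 Same-well cytotoxicity counter screen of the Tox21 10K library in ME-180 cells. The readout is ATP-dependent luminescence after 5 h compound treatment. Data are normalised to DMSO and tetra n-octyl ammonium bromide controls.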
# [15] = qHTS assay to identify small molecule agonists of the AP-1 signaling pathway (AID 1159526; calls by dose curve)
# [16] = target: Peroxisome proliferator-activated receptor delta (Homo sapiens) (UniProt Q03181); assay: qHTS assay to identify small molecule agonists of the peroxisome proliferator-activated receptor delta (PPARd) signaling pathway (AID 743212; calls by dose curve)
# In short: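 Read-out: beta-lactamase FRET fluorescence after 2 h room-temperature incubation with LiveBLAzer B/G substrate. Cells were HEK293H carrying a UAS-bla reporter for PPARd, treated at 37 C with DMSO-dissolved compounds.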
# [17] = qHTS assay to identify small molecule antagonists of the peroxisome proliferator-activated receptor delta (PPARd) signaling pathway - cell viability counter screen (AID 743213); also: nearly all actives have a fitted effect of over 50% in size; also: potency is read from the fitted curve at half-maximal effect
# In short: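 In this counter screen, HEK293H cells carrying a UAS-beta-lactamase reporter are co-treated with test compounds and 300 nM L165041 (final) for 17 h at 37 C; cell viability is quantified by CellTiter-Glo luminescence.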
# [18] = target: Nuclear receptor ROR-gamma (Homo sapiens) (UniProt P51449); assay: qHTS assay to identify small molecule antagonists of the retinoid-related orphan receptor gamma (ROR-gamma) signaling pathway (AID 1159521)
# In short: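 Luminescence readout (ONE-Glo, 30 min RT) after 16 h doxycycline induction; loss of signal scored as antagonism. CHO cells with TET-inducible RORγ and RORE-LUC reporter; compounds added 2 h before 1 uM final doxycycline.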
# [19] = qHTS assay to identify small molecule agonists of the peroxisome proliferator-activated receptor delta (PPARd) signaling pathway - cell viability counter screen (AID 743211); also: nearly all actives have a fitted effect of over 55% in size; also: potency is read from the fitted curve at half-maximal effect
# In short: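 Read-out: CellTiter-Glo luminescence, 30 min RT, measured in the same wells as the beta-lactamase reporter. Cells: GeneBLAzer PPAR delta UAS-bla HEK293H, 3000 cells/well, compound exposure 17 h at 37C.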
Structure (SMILES),outcome [1],outcome [2],Potency [3],outcome [4],Potency [5],Potency [6],Potency [7],Potency [8],Potency [9],outcome [10],outcome [11],Potency [12],Potency [13],Potency [14],Potency [15],outcome [16],Potency [17],Potency [18],Potency [19]
O=C(O)c1cc(-c2ccccc2)nc2ccccc12,inactive,inactive,inactive,inactive,inactive,inactive,inactive,inactive,inactive,inactive,inactive,inactive,inactive,inactive,inactive,–,–,–,–
CCCCCCOC(C)=O,inactive,inactive,inactive and 24.5 µM (active),inactive,–,inactive,–,inactive,inactive,inactive,inactive,inactive,inactive,inactive,inactive,inactive,inactive,–,–
CC1=C(/C=C/C(C)=C/C=C/C(C)=C/CO)C(C)(C)CCC1,inactive,–,inactive,–,inactive,–,inactive,inactive,inactive,–,inactive,inactive,inactive,inactive,inactive,–,inactive,–,–
O=C(c1ccc(O)cc1)c1ccc(O)cc1O,inactive,inactive,inactive,inactive,inactive,–,–,inactive,inactive,–,inactive,inactive,inactive,inactive,inactive,inactive,inactive,inactive,–
CCCCCCCCCCCCN,inactive,–,inactive and 43.6 µM (active),–,–,–,–,inactive and 49 µM (active),–,–,inactive,11.1 µM (active) and 21.9 µM (active) and 19.8 µM (active),inactive,inactive,inactive,inactive,inactive and 49 µM (active),inactive,inactive and 19.5 µM (active)
O=C1N=C(O)CN1/N=C/c1ccc(-c2ccc([N+](=O)[O-])cc2)o1,–,–,–,–,–,inactive,inactive,inactive,inactive,inactive,inactive,inactive,inactive,inactive,inactive,–,inactive,–,inactive
Oc1c(Cl)cc(Cl)c(Cl)c1Cl,inactive,–,–,inactive,inactive,inactive,–,inactive,–,inactive,inactive,inactive,inactive,inactive,inactive,–,inactive,–,inactive
CC1=CC[C@H]2C[C@@H]1C2(C)C,–,–,inactive,–,inactive,inactive,–,inactive,–,–,inactive,–,inactive,inactive,inactive,–,inactive,inactive,inactive
OCC1CCCO1 (stereo unspecified),inactive,inactive,inactive,inactive,–,inactive,inactive,inactive,–,inactive,inactive,inactive,inactive,inactive,inactive,inactive,inactive,–,inactive
OC[C@@H](O)[C@@H](O)[C@H](O)[C@@H](O)CO,–,–,inactive,–,inactive,inactive,–,inactive,inactive,–,inactive,inactive,inactive,inactive,inactive,–,inactive,inactive,inactive
O=S(=O)(O)c1cc(S(=O)(=O)O)c2c(N=Nc3ccccc3)c(O)ccc2c1,inactive,inactive,inactive,inactive,–,inactive,inactive,inactive,inactive,inactive,inactive,inactive,inactive,inactive,inactive,–,inactive,–,inactive
O=c1c(-c2ccc(O)cc2)coc2cc(O)ccc12,inactive,–,inactive,inactive,–,–,–,inactive,inactive,inactive,inactive,inactive,inactive,inactive,inactive,inactive,inactive,inactive,–
CCOC(=O)C1OC1c1ccccc1 (stereo unspecified),inactive,–,inactive,–,inactive,inactive,inactive,inactive,inactive,inactive,inactive,inactive,inactive,inactive,inactive,–,inactive,–,inactive
C=C(C)C(=O)OCCCCCCCCCCCC,inactive,–,inactive,–,inactive,inactive,inactive,inactive,inactive,inactive,inactive,inactive,inactive,inactive,inactive,inactive,inactive,–,–
Cc1cc(O)c2c(c1)C(=O)c1cc(O)cc(O)c1C2=O,–,–,–,–,inactive,–,–,24 µM (active) and inactive,–,inactive,inactive,inactive,–,inactive,–,–,inactive,inactive,–
Cc1ccc(N)c(S(=O)(=O)O)c1,inactive,inactive,inactive,inactive,–,inactive,–,inactive,inactive,–,inactive,inactive,inactive,inactive,inactive,inactive,inactive,–,inactive
CC1=C(CC(=O)O)c2cc(F)ccc2/C1=C\c1ccc(S(C)=O)cc1 (stereo unspecified),inactive,–,inactive,–,inactive,–,–,inactive,–,inactive,inactive,inactive,inactive,inactive,inactive,–,inactive,inactive,–
CC1(C)CC(N=C=O)CC(C)(CN=C=O)C1 (stereo unspecified),–,inactive,inactive,inactive,inactive,inactive,inactive,inactive,–,inactive,inactive,inactive,inactive,inactive,inactive,–,inactive,inactive,–
CC#C[C@]1(O)CC[C@H]2[C@@H]3CCC4=CC(=O)CCC4=C3[C@@H](c3ccc(N(C)C)cc3)C[C@@]21C,–,–,–,–,–,–,–,inactive,inactive,–,inactive,inactive,inactive,inactive,inactive,–,inactive,–,–
Clc1cc(Cl)c(Cl)cc1Cl,inactive,–,inactive,–,inactive,–,–,inactive,–,inactive,inactive,inactive,inactive,inactive,inactive,–,inactive,–,inactive
Nc1cc(-c2ccncc2)c[nH]c1=O,inactive,–,inactive,–,inactive,inactive,–,inactive,–,–,inactive,inactive,inactive,inactive,inactive,inactive,inactive,inactive,inactive
CNC[C@H](O)[C@@H](O)[C@H](O)[C@H](O)CO,inactive,inactive,inactive,inactive,inactive,inactive,inactive,inactive,–,inactive,inactive,inactive,inactive,inactive,inactive,–,inactive,–,–
c1ccc2ccccc2c1,inactive,inactive,inactive,inactive,inactive,inactive,inactive,inactive,inactive,inactive,inactive,inactive,inactive,inactive,inactive,inactive,inactive,–,inactive
